From PubChem BioAssay
NCOA2 inhibitor: inhibition of GAL4-SRC2 driven luciferase reporter, primary screen, SRC2 inhibitor project, cell-based, luminescence; HEK293 GAL4-SRC2 luciferase reporter; inhibition, % at 9 µM; 0.17% of 370,000 active; AID 651957, 2012;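 active = inhibition above the mean inhibition of all tested compounds plus 3 SD, set per campaign, cut at about 52% in these data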;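 note: 0% = DMSO treated cells and 100% = cells given Gossypol at 36 µM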
Gli-Sufu antag: Gli-Sufu pathway antagonists, primary screen, luciferase luminescence, Sufu-KO-LIGHT cells, uHTS | Sufu-KO-LIGHT fibroblasts, Gli luciferase reporter luminescence | inhibition, % at 5 µM | 0.74% of 340,000 active | AID 588413, 2011;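 active = inhibition above about 55%, limit read from the data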;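 note: 0% = DMSO-treated cells and 100% = wells with medium but no cells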
NCOA3 inh: SRC3 coactivator transcriptional activity inhibitors, primary screen, cell-based, luminescence | 0.17% of 360,000 active | HEK293 GAL4-SRC3 luciferase reporter | inhibition, % at 3.6 µM | AID 588352, 2011 | Nuclear receptor coactivator 3 (Homo sapiens), Q9Y6Q9;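 active = inhibition above a per-campaign cutoff, the mean of all compounds plus 3 SD, cut at about 60% in these data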;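 note: 0% = DMSO-treated cells and 100% = gossypol-treated cells at 36 µM; higher means less SRC3-driven luciferase light from the GAL4 reporter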
NR5A2 inv ag: LRH-1 (NR5A2) inverse agonists, primary screen, cell-based, luminescence, HEK293T, StAR-luciferase reporter | LRH-1 transfected, 24 h | inhibition, % at 3.6 µM | 0.13% of 360,000 active | AID 602396, 2012;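 active = inhibition above the mean inhibition of all tested compounds plus 3 SD, cut at about 73% in these data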;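 note: 0% = DMSO wells and 100% = reporter-only cells lacking LRH-1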
SRC1 inh: SRC1 coactivator transcriptional activity inhibitors, primary screen, cell-based, luminescence. Nuclear receptor coactivator 1 (Homo sapiens), Q15788. HEK293 GAL4-SRC1 luciferase reporter. inhibition, % at 3.6 µM. 0.12% of 360,000 active. AID 588354, 2011;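 active = inhibition above the campaign mean plus 3 SD, with each screening campaign given its own cutoff, cut at about 60% in these data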;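 note: 0% = DMSO treated cells and 100% = gossypol at 36 µM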
COUP-TFII inh: NR2F2 transcriptional activity inhibitors, primary screen, cell-based, luciferase reporter, HEK293T, luminescence; COUP transcription factor 2 (Homo sapiens), P24468; HEK293T NGFI-A luciferase reporter; inhibition, % at 8.6 µM; 0.7% of 370,000 active;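 active = inhibition above a per-plate cutoff, mean inhibition of test wells between control levels plus 3 SD, cut at about 38% in these data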;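 note: cells cotransfected with COUP-TFII expression vector driving the NGFI-A reporter; 0% = median of COUP-TF2 test wells and 100% = reporter-only cells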
Target sequence (P24468 whole entry, looked up): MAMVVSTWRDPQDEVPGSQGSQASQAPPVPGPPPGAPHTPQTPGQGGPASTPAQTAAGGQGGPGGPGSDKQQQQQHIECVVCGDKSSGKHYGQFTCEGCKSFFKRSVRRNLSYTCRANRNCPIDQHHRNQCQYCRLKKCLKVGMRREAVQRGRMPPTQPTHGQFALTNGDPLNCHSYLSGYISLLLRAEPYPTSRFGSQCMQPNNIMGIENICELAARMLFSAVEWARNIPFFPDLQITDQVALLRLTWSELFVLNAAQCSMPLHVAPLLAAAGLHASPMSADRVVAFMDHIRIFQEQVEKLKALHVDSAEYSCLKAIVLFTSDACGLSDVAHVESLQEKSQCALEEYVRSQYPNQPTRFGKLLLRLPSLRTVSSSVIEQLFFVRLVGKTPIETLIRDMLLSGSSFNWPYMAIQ
Gal4-VP16 ctr: Gal4-VP16 luciferase reporter inhibitors, counter-screen for COUP-TFII antagonist project, cell-based, luminescence, HEK293 | shares compounds with COUP-TFII inh | inhibition, % at 8.5 µM | 25% of 2,500 active | AID 687007, 2013; in the data active = inhibition above about 13%
COUP-TFII conf: NR2F2 transcriptional activity inhibitors, confirmation, cell-based, luciferase reporter, HEK293, triplicate. inhibition, % at 8.5 µM. HEK293 NGFI-A luciferase reporter, luminescence. shares compounds with COUP-TFII inh. 45% of 2,500 active;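 active = mean inhibition over three repeats above a set limit taken from the earlier primary screen, cut at about 38% in these data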;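 note: 100% = cells given the luciferase reporter alone without the COUP-TF2 vector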
* hit, by the source's call. The list is not random: actives were taken first. Their share in the collection is about 1.3%.

COc1ccc(C(=O)Nc2ccc(Cl)c(S(=O)(=O)Nc3ccccc3OC)c2)cc1 was read as NCOA2 inhibitor 24.7, Gli-Sufu antag 18.6, NCOA3 inh 17.3, NR5A2 inv ag 19.9, SRC1 inh 15.4, COUP-TFII inh 63.4*, Gal4-VP16 ctr 9.3 and COUP-TFII conf 66.7*.
c1ccc(-c2c[nH]c3ccc(OCc4ccc5ccccc5n4)c(-c4ccccc4)c23)cc1 was read as NCOA2 inhibitor 10.4 and COUP-TFII inh 5.8.
For CC(C)(C)c1ccc(-c2noc(CCC(=O)NC3CC3)n2)cc1 the results were COUP-TFII inh 55.9*, Gal4-VP16 ctr -46.9 and COUP-TFII conf 35.7.
O=C(CSc1nnc(-c2ccc(Cl)cc2)n1Cc1ccco1)Nc1cccc2ccccc12 was read as NCOA2 inhibitor -16.5 and COUP-TFII inh -3.5.
For C=C1CC2(CC(c3ccccc3)OC(c3ccccc3)C2)OC1=O (centres undefined) the results were NCOA2 inhibitor 50.2, Gli-Sufu antag 13.0, NCOA3 inh -18.4, NR5A2 inv ag 4.9, SRC1 inh -5.7, COUP-TFII inh 46.3*, Gal4-VP16 ctr 8.0 and COUP-TFII conf -2.1.
Screening COc1ccc2cc3c(N)nn(C(=O)c4ccc(F)cc4)c3nc2c1 returned NCOA2 inhibitor 30.7, Gli-Sufu antag -21.5, NCOA3 inh 48.7, NR5A2 inv ag 19.7, SRC1 inh 60.1 and COUP-TFII inh 34.2.
O=C(N1CCC(C(O)(c2ccccc2)c2ccccc2)CC1)n1ncc(C(O)(c2ccccc2)c2ccccc2)n1 was read as COUP-TFII inh 43.8*, Gal4-VP16 ctr 0.1 and COUP-TFII conf 10.7.
For Cc1ccc(S(=O)(=O)N2CCCCC2)cc1NCC(=O)Nc1ccc(Br)cc1F the results were NCOA2 inhibitor 17.7, NCOA3 inh 9.4, NR5A2 inv ag 19.4, SRC1 inh 8.6, COUP-TFII inh 54.6*, Gal4-VP16 ctr 0.9 and COUP-TFII conf 26.6.
For CS(=O)(=O)Nc1ccc(N2CCN(c3ccc(C(F)(F)F)cn3)CC2)nc1 the results were NCOA2 inhibitor 15.8, Gli-Sufu antag 22.9, NCOA3 inh 13.8, NR5A2 inv ag 8.7, SRC1 inh 1.1, COUP-TFII inh 43.1*, Gal4-VP16 ctr -2.5 and COUP-TFII conf 10.7.
Screening CCC(=O)N1CCCc2cc(S(=O)(=O)N3CCN(c4ccccc4F)CC3)ccc21 returned NCOA2 inhibitor 17.5, Gli-Sufu antag 6.4, NCOA3 inh 0.1, NR5A2 inv ag 13.0, SRC1 inh 12.9, COUP-TFII inh 50.0*, Gal4-VP16 ctr -3.0 and COUP-TFII conf 13.2.
For O=S(Cc1ccc(Br)cc1)Cc1nnc(SCc2ccc(Br)cc2)n1-c1ccccc1 (centres undefined) the results were NCOA2 inhibitor 6.9, Gli-Sufu antag 40.7, NCOA3 inh 28.8, NR5A2 inv ag 38.2, SRC1 inh 10.7, COUP-TFII inh 43.7*, Gal4-VP16 ctr -3.7 and COUP-TFII conf 27.7.
Screening COc1ccc(S[C@]2(C(=O)N3CCCC3)CC(=O)N(C(=O)C3CC3)[C@@H]2c2ccc(OC)cc2)cc1 returned NCOA2 inhibitor 1.3 and COUP-TFII inh -3.7.
`Cn1cccc1C(=O)N1CCN(S(=O)(=O)c2ccccc2F)CC1` gave NCOA2 inhibitor -11.6 and COUP-TFII inh -13.0.
`CCCCCCC[C@H](N)[C@H](O)C(=O)N(C)[C@@H](CCS(C)=O)C(=O)N[C@@H](Cc1ccc(O)cc1)C(=O)O` (some centres undefined) gave COUP-TFII inh 11.5.
CCN(Cc1cn(Cc2ccccc2)nn1)S(=O)(=O)c1ccccc1Br was read as NCOA2 inhibitor -4.4 and COUP-TFII inh 3.5.
`CCOC(=O)C(NC(=O)c1ccccc1)(Nc1cccc(C)n1)C(F)(F)F` (centres undefined) gave NCOA2 inhibitor -8.7, Gli-Sufu antag -1.5, NCOA3 inh -0.6, NR5A2 inv ag -6.6, SRC1 inh 2.9, COUP-TFII inh 39.5*, Gal4-VP16 ctr -4.7 and COUP-TFII conf 1.7.
Screening COc1ccc(C(=O)NCC(=O)N2CCCCC2)cc1OC returned NCOA2 inhibitor -19.3, Gli-Sufu antag -5.1, NCOA3 inh 19.0, NR5A2 inv ag 6.6, SRC1 inh 1.1 and COUP-TFII inh -4.9.
For COC(=O)C1CN(CC(C)C)CCS(=O)(=O)N1Cc1ccc(C(F)(F)F)cc1 (centres undefined) the results were NCOA2 inhibitor 11.4 and COUP-TFII inh 14.9.
For CCCOc1ccc(/C=N/NC(=S)Nc2ccccc2[N+](=O)[O-])c(O)c1 the results were NCOA2 inhibitor 52.5*, Gli-Sufu antag 81.9*, COUP-TFII inh 72.8*, Gal4-VP16 ctr 73.0* and COUP-TFII conf 82.6*.
For O=C(Nc1ccc(Cl)c(S(=O)(=O)N2CCCCC2)c1)c1cccnc1 the results were NCOA2 inhibitor 15.6, Gli-Sufu antag -1.3, NCOA3 inh 10.5, NR5A2 inv ag 23.2, SRC1 inh 17.5 and COUP-TFII inh 34.7.
CCC(NC(=O)CCc1c(C)c2cc3c4c(oc3cc2oc1=O)CCCC4)C(=O)O (centres undefined) was read as NCOA2 inhibitor 64.5*, Gli-Sufu antag 15.8, NCOA3 inh 10.7, NR5A2 inv ag 3.9, SRC1 inh 13.0, COUP-TFII inh 40.4*, Gal4-VP16 ctr 46.1* and COUP-TFII conf 41.9*.
Screening CCOC(=O)C1CCN(CC(=O)Nc2c(C(=O)OC)[nH]c3ccc(Cl)cc23)CC1 returned NCOA2 inhibitor 10.5, Gli-Sufu antag -6.7, NCOA3 inh 21.5, NR5A2 inv ag 21.4, SRC1 inh 1.5, COUP-TFII inh 41.5*, Gal4-VP16 ctr 3.6 and COUP-TFII conf 32.4.
